Reference: the supplement of paper PMC3334620
Over roughly 33,000 sequences, “E-score (-0.5 to 0.5)” has its median near -0.053; the highest 2% begin near 0.37. What follows is part of a selection rich in the highest values, with near analogues and random picks from the rest.

target: Hap1 (UniProt P0CE41); experiment: PBM E-score (8-mer binding enrichment) (E-score (-0.5 to 0.5)); higher = stronger / more preferred TF binding; conditions: protein concentration: 200 nM; construct: GST-DNA-binding domain
UniProt P0CE41, sequence (P0CE41 whole entry, the tested form may be a part): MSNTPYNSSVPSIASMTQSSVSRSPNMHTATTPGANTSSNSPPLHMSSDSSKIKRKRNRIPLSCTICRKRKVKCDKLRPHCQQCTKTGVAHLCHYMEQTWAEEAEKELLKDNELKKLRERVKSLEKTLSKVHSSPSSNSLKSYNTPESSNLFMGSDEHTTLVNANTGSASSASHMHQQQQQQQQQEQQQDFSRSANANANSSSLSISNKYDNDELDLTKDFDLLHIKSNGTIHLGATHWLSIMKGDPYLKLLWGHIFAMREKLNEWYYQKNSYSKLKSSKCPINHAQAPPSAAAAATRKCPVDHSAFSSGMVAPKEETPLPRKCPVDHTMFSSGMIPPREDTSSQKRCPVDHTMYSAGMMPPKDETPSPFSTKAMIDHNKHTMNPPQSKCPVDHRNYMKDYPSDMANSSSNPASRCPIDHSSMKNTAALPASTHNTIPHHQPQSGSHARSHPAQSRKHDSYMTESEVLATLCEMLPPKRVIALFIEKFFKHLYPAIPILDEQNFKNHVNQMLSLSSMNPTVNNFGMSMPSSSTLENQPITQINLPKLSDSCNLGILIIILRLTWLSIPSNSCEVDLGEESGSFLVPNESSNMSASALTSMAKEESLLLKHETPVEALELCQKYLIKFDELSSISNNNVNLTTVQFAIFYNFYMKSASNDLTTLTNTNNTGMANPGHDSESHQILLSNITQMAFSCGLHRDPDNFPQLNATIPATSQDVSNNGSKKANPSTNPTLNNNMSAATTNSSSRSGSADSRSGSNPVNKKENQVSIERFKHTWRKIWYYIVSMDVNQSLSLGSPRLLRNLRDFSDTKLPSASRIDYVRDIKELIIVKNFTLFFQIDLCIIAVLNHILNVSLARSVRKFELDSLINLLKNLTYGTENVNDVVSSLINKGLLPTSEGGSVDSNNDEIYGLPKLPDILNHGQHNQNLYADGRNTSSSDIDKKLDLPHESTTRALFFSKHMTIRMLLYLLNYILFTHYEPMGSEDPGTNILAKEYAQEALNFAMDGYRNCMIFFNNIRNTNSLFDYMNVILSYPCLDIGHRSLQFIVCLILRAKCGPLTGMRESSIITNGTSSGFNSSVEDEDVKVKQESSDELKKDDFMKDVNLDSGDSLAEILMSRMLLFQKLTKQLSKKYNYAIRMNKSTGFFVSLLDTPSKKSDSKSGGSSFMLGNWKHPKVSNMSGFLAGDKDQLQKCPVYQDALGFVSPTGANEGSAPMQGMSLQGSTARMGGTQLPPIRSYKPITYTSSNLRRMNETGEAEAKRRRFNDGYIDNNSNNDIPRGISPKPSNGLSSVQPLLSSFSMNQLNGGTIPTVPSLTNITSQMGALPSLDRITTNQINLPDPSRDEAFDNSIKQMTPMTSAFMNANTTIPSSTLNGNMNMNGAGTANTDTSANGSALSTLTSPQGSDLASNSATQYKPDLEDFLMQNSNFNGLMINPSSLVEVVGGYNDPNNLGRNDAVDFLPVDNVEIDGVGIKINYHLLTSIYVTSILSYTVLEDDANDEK
Summary of the method: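 Yeast transcription factors carrying a GST tag, as full-length proteins or DNA-binding domains, were produced by PURExpress in vitro transcription/translation. About 100-200 nM protein was applied to universal all-10-mer Agilent arrays, double-stranded by primer extension on fresh or once-stripped slides. Bound protein was detected with fluorescent anti-GST, and scans were normalised with masliner. The Universal PBM Analysis Suite gave each ungapped eight-base word, pooled with its reverse complement, an E-score, a modified Wilcoxon-Mann-Whitney statistic.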

Compared with CCGGGGCC, CCCGGGCG is higher in “PBM E-score” value: 0.318 for the first, 0.383 for the second.

Going from CCCGGGTA to CCCGGGGA, the “PBM E-score” value rises from 0.315 to 0.359.

Going from CCCGGGTC to GCCGGGGA, the “PBM E-score” value rises from 0.386 to 0.392.

First: CCCCGGCG
Second: GCCGGGAA
The “PBM E-score” value of the first is lower: 0.309 for the first, 0.326 for the second.

Going from CCGGGGCG to CCCGGGGC, the “PBM E-score” value rises from 0.322 to 0.33.

Compared with CCCGGGCC, ACCGGGTC is lower in “PBM E-score” value: 0.387 for the first, 0.194 for the second.

Going from CGGGGTTC to AACAGATC, the “PBM E-score” value falls from 0.211 to -0.0165.

Compared with GCCTTAGA, GGTAACAA is higher in “PBM E-score” value: -0.04 for the first, 0.13 for the second.

Compared with TAAGAATA, TGTCCACA is lower in “PBM E-score” value: -0.141 for the first, -0.159 for the second.

Compared with TTACCAAA, CTGGTTAC is lower in “PBM E-score” value: -0.0884 for the first, -0.205 for the second.

First: GAAAAGTA
Second: GATCTGCC
The “PBM E-score” value of the first is lower: -0.0758 for the first, 0.03 for the second.

Compared with CCCGGGCA, AGCGGGCG is lower in “PBM E-score” value: 0.376 for the first, 0.222 for the second.

Going from ACCGGGGC to ACCGGGCC, the “PBM E-score” value rises from 0.291 to 0.373.

First: AACGGGCG
Second: CCGGGGCA
The “PBM E-score” value of the first is lower: 0.246 for the first, 0.312 for the second.

Compared with ACCGGGCT, ACCGGGCA is lower in “PBM E-score” value: 0.334 for the first, 0.288 for the second.

Compared with GCCGGGCA, ACCGGGCG is higher in “PBM E-score” value: 0.301 for the first, 0.385 for the second.

First: ACCGGGGG
Second: ACCGGGGA
The “PBM E-score” value of the first is higher: 0.379 for the first, 0.284 for the second.

Compared with GCCAACAC, CGAGCAAG is lower in “PBM E-score” value: 0.0365 for the first, -0.182 for the second.

Going from CATTTAGG to CTCCTCCA, the “PBM E-score” value falls from -0.112 to -0.216.

Going from CCGGGCAA to GAGGAACC, the “PBM E-score” value falls from 0.322 to -0.0105.

Going from CAGCATTC to TATCAGCA, the “PBM E-score” value rises from -0.162 to 0.0209.

Going from GCTTCACC to CTCAGTTC, the “PBM E-score” value falls from -0.12 to -0.241.

First: GCTCTGTA
Second: AGAACATG
The “PBM E-score” value of the first is lower: -0.234 for the first, -0.0473 for the second.

First: CCCCTCCC
Second: AACTGCCA
The “PBM E-score” value of the first is higher: -0.00587 for the first, -0.186 for the second.

Going from AACTCCGC to TACTCCGA, the “PBM E-score” value falls from 0.389 to 0.375.

Compared with AACTCCGG, AACTCCGT is lower in “PBM E-score” value: 0.481 for the first, 0.447 for the second.

Compared with AACTCCAT, CACTCCGA is higher in “PBM E-score” value: 0.139 for the first, 0.212 for the second.

Compared with CACTCCGG, AACTCCCG is higher in “PBM E-score” value: 0.302 for the first, 0.333 for the second.

Going from GACTCCGC to AACTCCCT, the “PBM E-score” value falls from 0.174 to -0.0179.

Compared with CACTCCGC, GACTCCGA is higher in “PBM E-score” value: 0.156 for the first, 0.301 for the second.

Compared with ACCCTGTA, CCTTCAAG is lower in “PBM E-score” value: -0.0405 for the first, -0.253 for the second.

Going from AAGTGGCG to ACGGCTGG, the “PBM E-score” value rises from -0.0765 to 0.00715.

Compared with AACTCCGA, AACTCCCA is lower in “PBM E-score” value: 0.474 for the first, -0.00143 for the second.

Going from AACTCCAA to TCTGTCCA, the “PBM E-score” value rises from -0.0924 to 0.00731.

First: CATCGGCG
Second: ACACTAGA
The “PBM E-score” value of the first is higher: 0.264 for the first, -0.095 for the second.

Going from TCGGACAA to CCGGACAC, the “PBM E-score” value falls from 0.394 to 0.351.

First: CCGGACAA
Second: CTGGACAA
The “PBM E-score” value of the first is higher: 0.414 for the first, -0.215 for the second.

Compared with CCGGACAG, ACGGACAA is lower in “PBM E-score” value: 0.382 for the first, 0.335 for the second.

First: CAGGACAA
Second: CAGGACAG
The “PBM E-score” value of the first is higher: 0.0261 for the first, -0.195 for the second.

Going from GCGGACAA to CGCGGGAG, the “PBM E-score” value falls from 0.304 to 0.0987.

Compared with CCAGTGCG, GTTCCATA is lower in “PBM E-score” value: 0.0478 for the first, -0.0357 for the second.

Going from ACGCAACT to AGTGCCAT, the “PBM E-score” value falls from 0.064 to -0.0559.

Going from GAATCGGA to ATATCGGA, the “PBM E-score” value rises from 0.366 to 0.439.
